High-throughput results (PubChem)
FEN1 inhibitor – blocks human flap endonuclease 1; AID 588795; Recombinant FEN1 flap cleavage, fluorescence, 15 min; 390,000 compounds, 0.35% hits; Potency, µM (top dose mostly 114 µM), without a hit: top-dose activity change, negative = inhibition, actives largely listed as inhibitors; P39748; note: % is set by controls: 0 for no effect and ±100 for the full control effect; nearly all actives have a fitted effect of over 65% in size
Target sequence (P39748 whole entry, looked up): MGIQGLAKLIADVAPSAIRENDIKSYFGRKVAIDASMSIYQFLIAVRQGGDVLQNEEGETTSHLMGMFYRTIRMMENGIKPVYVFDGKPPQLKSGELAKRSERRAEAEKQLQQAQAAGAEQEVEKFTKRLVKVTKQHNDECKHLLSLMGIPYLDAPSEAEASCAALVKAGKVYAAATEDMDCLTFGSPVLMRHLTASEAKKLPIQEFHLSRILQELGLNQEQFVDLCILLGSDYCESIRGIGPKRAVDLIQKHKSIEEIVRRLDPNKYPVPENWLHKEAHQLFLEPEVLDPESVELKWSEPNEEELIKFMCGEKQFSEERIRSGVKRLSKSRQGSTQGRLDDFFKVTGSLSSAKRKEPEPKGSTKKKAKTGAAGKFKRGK
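FEN1 at 10 nM preincubated with compounds 15 min at room temperature, then flap DNA substrate added at 50 nM final. Signal read at 0 and 15 min; concentration-response fitted with four-parameter Hill equation.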
Pol beta inh – inhibitors of human DNA polymerase beta | Pol beta primer extension/strand displacement, fluorescence kinetic | 340,000 compounds, 1.3% hits | Potency, µM (top dose mostly 114 µM), inactives show top-dose activity change, negative = inhibition, hits mostly inhibitors; note: % is set by controls: 0 for no effect and ±100 for the full control effect
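Reaction started by 50 nM substrate onto compound-treated Pol beta (10 nM, 15 min preincubation, room temperature); plates read at 0 min and 10 min. Normalized concentration-effect data fitted by four-parameter Hill equation.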
POLI inh – blocks human DNA polymerase iota activity; Pol iota fluorescent replication assay, 10 min; Potency, µM (highest dose often 115 µM), for inactives: at the top dose activity, negative = inhibition, most hits filed as inhibitors; 390,000 compounds, 1% hits
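Fluorescent replication assay read twice, at 0 min and 10 min after adding 50 nM (final) substrate. Enzyme (10 nM) and compounds were first incubated 15 min at room temperature; enzyme-free buffer wells were negative controls.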
WRN inhibitor – inhibitors of human WRN helicase; 360,000 compounds, 0.46% hits; AID 651768; Potency, µM (doses to about 114 µM), inactives show at the top dose activity change, negative = inhibition, usual class: inhibitors; WRN helicase unwinding, fluorescent forked duplex, kinetic; note: % is set by controls: 0 for no effect and ±100 for the full control effect; nearly all actives have a fitted effect of over 55% in size
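WRN at 20 nM final preincubated with compound 15 min at room temperature; reaction started with 100 nM fluorophore/quencher forked duplex oligonucleotide and 2 mM ATP final. Unwinding followed kinetically by red fluorescence (ex 525, em 598 nm).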
Pol eta inh-1 – DNA polymerase eta (human) inhibition. recombinant Pol eta, fluorescent DNA replication assay. Potency, µM (titrated, usually from 114 µM), for inactives: top-dose activity change, negative = inhibition, usual class: inhibitors. 390,000 compounds, 1.2% hits; note: % is set by controls: 0 for no effect and ±100 for the full control effect
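Pol eta at 10 nM preincubated with compounds 15 min at room temperature; reaction started with fluorescent substrate (50 nM final) and read kinetically at 0 and 10 min.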
Pol kappa inh-1 – inhibitors of human DNA polymerase kappa; Potency, µM (highest dose often 107 µM), without a hit: top-dose activity, negative = inhibition, usual class: inhibitors; purified Pol kappa, fluorescent DNA synthesis assay, 10 min; AID 588579; 400,000 compounds, 0.53% hits; Q9UBT6; note: % is set by controls: 0 for no effect and ±100 for the full control effect
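Here, compound and 10 nM enzyme are combined for 15 min at room temperature; adding 50 nM substrate (final) starts DNA synthesis, tracked by fluorescence at 0 and 10 min against buffer-only wells.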
PGK validate – validation of Trypanosoma brucei phosphoglycerate kinase inhibitors; TbPGK coupled GAPDH assay, Kinase-Glo luminescence; shares compounds with Pol kappa inh-1; 500 compounds, 79% hits; Potency, µM (doses to about 57.5 µM), without a hit: at the highest dose activity change, negative = inhibition, most hits filed as inhibitors; note: % is set by controls: 0 for no effect and ±100 for the full control effect; nearly all actives have a fitted effect of over 65% in size
POLI cherry-pick – Confirm cherry-picked inhibitors of human polymerase iota; shares compounds with Pol kappa inh-1; Potency, µM, actives largely listed as inhibitors; Pol iota primer extension, TAMRA/BHQ fluorescence; 1,500 compounds, 77% hits; AID 720496
Pol kappa inh-2 – confirmation of human DNA polymerase kappa inhibitors; shares compounds with Pol eta inh-1; purified Pol-kappa, fluorescent strand-displacement substrate; Potency, µM, usual class: inhibitors; 920 compounds, 76% hits; AID 720501
Pol eta inh-2 – Pol eta (human) inhibition, cherry-pick confirmation. shares compounds with Pol eta inh-1. Pol eta primer extension, TAMRA/BHQ fluorescence, 10 min. Potency, µM, usual class: inhibitors. 2,600 compounds, 64% hits
* hit, by the source's call; u = inconclusive; x = not tested or not shown; [ ] = remark or other dose. Sampled rows, rich in hits. Any-hit rate of the full collection: about 2.4%. Calls come from the whole dose curve; as a rule, active = well fitted curve in the direction sought with a large enough effect; inconclusive = small, poorly fitted or top-dose-only effect, or another doubt; inactive = no such curve, though single readings can be large; an effect the other way counts as inactive or inconclusive. Potency is the fitted concentration of half-maximal effect.

SMILES | FEN1 inhibitor | Pol beta inh | POLI inh | WRN inhibitor | Pol eta inh-1 | Pol kappa inh-1 | POLI cherry-pick | Pol eta inh-2 | others
N#Cc1c(SCC(=O)Nc2nccs2)sc2c(O)cc(=O)[nH]c12 | 45µM* | 8.9µM* | 13µM* | 56µM* | 14µM* | 45µM* | 47* | 30* | Pol kappa inh-2=17*
Cc1ccc(NC(=O)CN2C(=O)N/C(=C\c3cccn3-c3ccc(C(=O)NS(C)(=O)=O)cc3)C2=O)cc1 | x | x | x | x | x | x | x | u
O=C(c1cccs1)N(Cc1ccco1)c1ccc(O)cc1 | -12% | x | 15% | x | x | -6% | x | x
CC[C@H](NC(=O)[C@H](CCC(=O)O)NC(=O)[C@H](CCC(=O)O)NC(=O)[C@H](CC(=O)O[S+](=O)([O-])c1cccc2c(NCCN)cccc12)NC(=O)[C@H](CCC(=O)O)NC(=O)[C@H](CC(=O)O)NC(C)=O)C(=O)ON[C@@H](C)C(=O)N[C@@H](CO)C(=O)N[C@@H](CCCCNC(=O)c1ccc(N=Nc2ccc(N(C)C)cc2)cc1)C(N)=O | x | x | x | x | x | -2%[60.1 µM] | x | x
Cc1c(C(=O)O)cccc1-n1c(C)cc(C=O)c1C | -12% | 16µM* | 25µM* | -15% | 6.3µM* | u | 30* | 19*
O=C1NC(=O)/C(=C/c2ccco2)N1 | 0% | x | 50% | x | -9% | 3% | x | x
Cc1c(Cc2ccccc2)c(=O)oc2cc(O)ccc12 | -8% | -25% | 10% | -8% | -1% | -21% | x | x
CC(=O)Nc1ccc2c(COC(=O)CC3Sc4ccccc4NC3=O)cc(=O)oc2c1 (stereo not drawn) | -25% | 7.9µM* | u | u | 20µM* | 35µM* | 60* | 48*
O=C(CC1(O)C(=O)N(CCc2ccccc2)c2ccc(Br)cc21)c1ccc(F)cc1 (stereo not drawn) | u | -23% | -11% | x | u | -14% | x | x
CCCC[N+](C)(C)CCC(=O)NC(C)(C)CS(=O)(=O)[O-] | 2% | 20µM* | u | -29% | 13µM* | -27% | x | 76* | PGK validate=u
CC(=O)OCCNc1cc(N2CCN(C)CC2)c2noc3c2c1C(=O)c1ccccc1-3 | -28% | 1% | 52% | -29% | -18% | -22% | x | x
CCOc1ccc(NC(=O)CCS(=O)(=O)c2ccc(Br)cc2)cc1 | -15% | 28µM* | -13% | -8%[11.6 µM] | 18µM* | 8% | x | 76* | PGK validate=u
CCN(CC)CCOC(=O)c1ccc(NC(=O)c2nn(-c3ccc(C)cc3)c(=O)c3c2c2ccccc2n3C)cc1 | 4% | 7.9µM* | u | x | 79µM* | -7% | u | u | Pol kappa inh-2=u
O=C1C=C(N2CCCCC2)c2ccccc2C1=O | -8% | x | 8.9µM* | -20% | 20µM* | -10% | 34* | 24*
Cc1ccc([N+](=O)[O-])cc1S(=O)(=O)Nc1ccc(C(=O)NCc2ccccn2)cc1 | -2% | x | u | -25% | u | u | x | u
COc1ccc(C)cc1NC(=O)c1oc2ccc(S(=O)(=O)N3CCC4(CC3)OCCO4)cc2c1C | -14% | 26% | 7% | x | 18% | -4%[60.1 µM] | x | x
CC(=O)c1cc2c(cc1O)OC(C)(C)C=C2 | x | x | x | x | x | -5%[60.1 µM] | x | x
Cc1cc(=O)[nH]c(N/N=C/c2c(O)n(-c3ccccc3)c(=O)c3ccccc23)n1 | -9% | 45µM* | 0% | u | 22µM* | -25% | 75* | 60*
COc1ccc(NC(=O)C2=C(C)Nc3nc(SCc4ccccc4C)nn3C2c2cc(OC)c(O)c(OC)c2)cc1 (stereo not drawn) | -11% | 8.9µM* | 28µM* | x | u | -28% | u | x | Pol kappa inh-2=u
COc1cc(C(c2c(C(=O)O)[nH]c3ccccc23)c2c(C(=O)O)[nH]c3ccccc23)ccc1OCc1ccccc1 | -6% | 45µM* | -27% | -16%[11.6 µM] | 50µM* | u | u | u
Cc1cccc(CCNC(=O)c2c[nH]c3ccc(S(=O)(=O)Nc4ccccc4F)cc3c2=O)c1 | 12% | 5% | u | x | -6% | -22%[60.1 µM] | x | x
Cc1c(C)c2c(C)nn(-c3ccccc3)c2[nH]c1=O | 7% | 14% | 27% | -1% | -18% | -7% | x | x
Cc1nc(N2CCN(C(=O)c3ccco3)CC2)c(C#N)c2c1CCCC2 | -3% | 1% | 80% | -5% | -11% | -13% | x | x
Cc1cccc(N2CCN(c3nc4ccc(C)cc4n4cnnc34)CC2C)c1 (stereo not drawn) | -17% | 0% | 13% | x | -21% | -10% | x | x
Cc1nn(-c2ccccc2)c(Cl)c1/C=N/Nc1ccc(S(=O)(=O)Nc2ccccc2C(=O)O)cc1[N+](=O)[O-] | u | 45µM* | 40µM* | u | 35µM* | u | u | 43* | Pol kappa inh-2=24*
COc1ccc(CCNC(=O)C(=O)NCC(c2ccc3c(c2)OCO3)N2CCOCC2)cc1OC (stereo not drawn) | 4% | 17% | -14% | x | -1% | -4%[60.1 µM] | x | x
CCc1ccccc1NC(=O)Cn1c(=O)n(CCCCCC(=O)NCc2ccc(C)cc2)c(=O)c2sccc21 | 3% | -18% | -11% | x | x | -30% | x | x
O=C(N/N=C/C=C\c1ccccc1[N+](=O)[O-])c1cccs1 | -23% | -8% | -11% | -11% | 7% | 2%[60.1 µM] | x | x
CCOc1ccc(Nc2ccc(N)c(S(=O)(=O)O)c2)cc1 | -29% | x | 11µM* | u | 11µM* | 32µM* | 75* | 38* | Pol kappa inh-2=75*
COc1ccc(NC(=O)C2CCN(S(=O)(=O)c3c(C)noc3/C=C/c3ccco3)CC2)cc1 | 6% | 25µM* | u | x | 32µM* | u | 24* | 27* | PGK validate=10µM*;Pol kappa inh-2=12*
